# Measurements published in the supplement of paper PMC10849652.
# About 8,800 targets were measured; listed, in parts, are those with a hit and a random draw of the rest. About 0.5% of all pairs of compound and target were hits. Unmarked numbers belong to inactive results.
# Legend:
# Test in all cases: log2 fold change, soluble protein after heating vs DMSO (PISA); higher = thermal stabilisation; K562 lysate, 10 uM; active = over 0.2 and 3.5 SD of the protein, either way, in both replicates (recomputed)
# [1] = compound: NCC(=O)Nc1ccc(-n2nc(C(F)(F)F)cc2-c2ccc3c(ccc4ccccc43)c2)cc1
# Procedure, shortened: (§1)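 A 30 min treatment with 10 μM compound was applied to crude K562 extract at 1 mg/mL protein in PBS pH 7.4 with 1 mM MgCl2. Heating for 3 min spanned 48°C-58°C, after which aliquots were pooled, adjusted to 0.5% NP-40 at 4°C and spun at 21,000xg for 90 min. TMTpro 16plex LC-MS/MS of the supernatant, with channel sums equalised, gave values recorded as log-two fold change in thermal stability against solvent controls, from duplicates.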
# [2] = compound: O=C(CCCCCCC(=O)Nc1ccccc1)NO [vorinostat]
# Procedure, shortened: as §1
# [3] = compound: O=C(O)c1ccc2c(c1)nc(Nc1cccc(Cl)c1)c1ccncc12 [silmitasertib]
# Procedure, shortened: as §1
# [4] = compound: O=C1NC(=O)C(c2cnc3ccccn23)=C1c1cn2c3c(cc(F)cc13)CN(C(=O)N1CCCCC1)CC2
# Procedure, shortened: as §1
# [5] = compound: c1cn2cc(-c3ccc4cn[nH]c4c3)nc(Nc3ccc(N4CCOCC4)cc3)c2n1 [entospletinib]
# Procedure, shortened: as §1
# UniProt Q8NCF5, sequence (Q8NCF5 whole entry, looked up): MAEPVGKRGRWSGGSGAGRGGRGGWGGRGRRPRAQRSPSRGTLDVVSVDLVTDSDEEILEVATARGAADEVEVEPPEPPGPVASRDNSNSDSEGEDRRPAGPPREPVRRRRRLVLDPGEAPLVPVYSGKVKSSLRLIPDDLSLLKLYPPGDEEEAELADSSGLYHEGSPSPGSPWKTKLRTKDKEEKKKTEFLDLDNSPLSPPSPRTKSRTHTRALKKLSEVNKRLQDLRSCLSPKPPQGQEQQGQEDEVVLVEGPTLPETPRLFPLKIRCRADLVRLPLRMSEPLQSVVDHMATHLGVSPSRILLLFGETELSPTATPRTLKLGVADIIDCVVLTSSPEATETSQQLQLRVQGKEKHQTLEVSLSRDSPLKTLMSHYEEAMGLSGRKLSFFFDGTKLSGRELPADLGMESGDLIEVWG
# UniProt Q15233, sequence (Q15233 whole entry, looked up): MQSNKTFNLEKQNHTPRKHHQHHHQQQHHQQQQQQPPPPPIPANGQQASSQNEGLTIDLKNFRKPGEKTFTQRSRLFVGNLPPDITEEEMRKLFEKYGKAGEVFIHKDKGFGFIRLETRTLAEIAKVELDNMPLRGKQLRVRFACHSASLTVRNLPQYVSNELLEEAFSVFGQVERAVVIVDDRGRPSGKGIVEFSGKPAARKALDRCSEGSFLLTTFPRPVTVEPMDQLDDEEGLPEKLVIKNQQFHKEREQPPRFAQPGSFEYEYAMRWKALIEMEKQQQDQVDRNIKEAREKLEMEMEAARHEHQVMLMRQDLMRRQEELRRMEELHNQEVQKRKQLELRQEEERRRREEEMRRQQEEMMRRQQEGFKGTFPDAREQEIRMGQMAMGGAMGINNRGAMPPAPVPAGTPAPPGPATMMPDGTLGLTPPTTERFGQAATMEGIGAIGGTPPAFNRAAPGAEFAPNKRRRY
# UniProt O94776, sequence (O94776 whole entry, looked up): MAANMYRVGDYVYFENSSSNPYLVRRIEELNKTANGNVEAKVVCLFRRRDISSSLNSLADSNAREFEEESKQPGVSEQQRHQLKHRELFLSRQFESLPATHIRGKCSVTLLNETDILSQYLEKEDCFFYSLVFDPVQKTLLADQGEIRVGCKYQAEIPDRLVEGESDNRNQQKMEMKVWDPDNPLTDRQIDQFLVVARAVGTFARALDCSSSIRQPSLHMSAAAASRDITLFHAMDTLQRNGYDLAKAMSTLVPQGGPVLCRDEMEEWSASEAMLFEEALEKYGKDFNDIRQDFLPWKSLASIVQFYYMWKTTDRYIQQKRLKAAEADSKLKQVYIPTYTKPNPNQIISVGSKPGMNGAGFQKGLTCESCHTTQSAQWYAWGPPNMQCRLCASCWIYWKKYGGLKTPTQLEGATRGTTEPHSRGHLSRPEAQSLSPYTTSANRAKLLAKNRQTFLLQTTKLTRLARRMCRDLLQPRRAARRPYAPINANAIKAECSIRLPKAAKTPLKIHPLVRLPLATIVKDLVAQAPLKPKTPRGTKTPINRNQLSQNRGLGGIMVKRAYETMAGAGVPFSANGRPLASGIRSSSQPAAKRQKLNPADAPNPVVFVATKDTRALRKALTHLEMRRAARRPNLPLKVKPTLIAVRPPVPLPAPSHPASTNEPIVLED
# UniProt P84157, sequence (P84157 whole entry, looked up): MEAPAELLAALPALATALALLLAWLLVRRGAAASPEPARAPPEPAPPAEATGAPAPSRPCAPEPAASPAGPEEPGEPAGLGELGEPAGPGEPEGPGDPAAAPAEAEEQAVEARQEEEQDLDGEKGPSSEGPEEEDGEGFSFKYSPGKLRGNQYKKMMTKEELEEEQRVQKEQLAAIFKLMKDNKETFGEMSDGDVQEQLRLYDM
# UniProt Q96IV0, sequence (Q96IV0 whole entry, looked up): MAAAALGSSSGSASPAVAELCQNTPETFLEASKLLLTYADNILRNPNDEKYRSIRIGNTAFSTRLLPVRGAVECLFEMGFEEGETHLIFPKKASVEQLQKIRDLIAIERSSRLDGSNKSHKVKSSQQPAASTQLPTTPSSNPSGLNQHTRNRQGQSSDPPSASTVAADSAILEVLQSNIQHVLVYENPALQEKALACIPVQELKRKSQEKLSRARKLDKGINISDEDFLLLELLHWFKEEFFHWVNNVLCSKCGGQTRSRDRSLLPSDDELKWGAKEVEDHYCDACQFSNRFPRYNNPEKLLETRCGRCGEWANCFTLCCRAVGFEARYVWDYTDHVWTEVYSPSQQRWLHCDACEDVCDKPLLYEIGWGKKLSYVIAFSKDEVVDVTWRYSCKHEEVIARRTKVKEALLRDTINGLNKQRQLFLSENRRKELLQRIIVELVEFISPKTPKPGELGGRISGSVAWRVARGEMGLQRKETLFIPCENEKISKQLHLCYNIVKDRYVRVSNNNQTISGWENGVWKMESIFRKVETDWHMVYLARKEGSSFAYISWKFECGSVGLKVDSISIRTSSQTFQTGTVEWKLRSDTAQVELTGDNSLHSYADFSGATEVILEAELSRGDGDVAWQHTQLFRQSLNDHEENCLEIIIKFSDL
# UniProt Q9BSD7, sequence (Q9BSD7 whole entry, looked up): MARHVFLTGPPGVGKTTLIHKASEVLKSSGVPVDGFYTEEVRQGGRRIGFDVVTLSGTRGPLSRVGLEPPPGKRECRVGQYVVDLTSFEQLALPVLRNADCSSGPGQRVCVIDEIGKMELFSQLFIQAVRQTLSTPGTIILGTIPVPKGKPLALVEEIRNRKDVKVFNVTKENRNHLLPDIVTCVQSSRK
# UniProt P52948, sequence (P52948 whole entry, looked up): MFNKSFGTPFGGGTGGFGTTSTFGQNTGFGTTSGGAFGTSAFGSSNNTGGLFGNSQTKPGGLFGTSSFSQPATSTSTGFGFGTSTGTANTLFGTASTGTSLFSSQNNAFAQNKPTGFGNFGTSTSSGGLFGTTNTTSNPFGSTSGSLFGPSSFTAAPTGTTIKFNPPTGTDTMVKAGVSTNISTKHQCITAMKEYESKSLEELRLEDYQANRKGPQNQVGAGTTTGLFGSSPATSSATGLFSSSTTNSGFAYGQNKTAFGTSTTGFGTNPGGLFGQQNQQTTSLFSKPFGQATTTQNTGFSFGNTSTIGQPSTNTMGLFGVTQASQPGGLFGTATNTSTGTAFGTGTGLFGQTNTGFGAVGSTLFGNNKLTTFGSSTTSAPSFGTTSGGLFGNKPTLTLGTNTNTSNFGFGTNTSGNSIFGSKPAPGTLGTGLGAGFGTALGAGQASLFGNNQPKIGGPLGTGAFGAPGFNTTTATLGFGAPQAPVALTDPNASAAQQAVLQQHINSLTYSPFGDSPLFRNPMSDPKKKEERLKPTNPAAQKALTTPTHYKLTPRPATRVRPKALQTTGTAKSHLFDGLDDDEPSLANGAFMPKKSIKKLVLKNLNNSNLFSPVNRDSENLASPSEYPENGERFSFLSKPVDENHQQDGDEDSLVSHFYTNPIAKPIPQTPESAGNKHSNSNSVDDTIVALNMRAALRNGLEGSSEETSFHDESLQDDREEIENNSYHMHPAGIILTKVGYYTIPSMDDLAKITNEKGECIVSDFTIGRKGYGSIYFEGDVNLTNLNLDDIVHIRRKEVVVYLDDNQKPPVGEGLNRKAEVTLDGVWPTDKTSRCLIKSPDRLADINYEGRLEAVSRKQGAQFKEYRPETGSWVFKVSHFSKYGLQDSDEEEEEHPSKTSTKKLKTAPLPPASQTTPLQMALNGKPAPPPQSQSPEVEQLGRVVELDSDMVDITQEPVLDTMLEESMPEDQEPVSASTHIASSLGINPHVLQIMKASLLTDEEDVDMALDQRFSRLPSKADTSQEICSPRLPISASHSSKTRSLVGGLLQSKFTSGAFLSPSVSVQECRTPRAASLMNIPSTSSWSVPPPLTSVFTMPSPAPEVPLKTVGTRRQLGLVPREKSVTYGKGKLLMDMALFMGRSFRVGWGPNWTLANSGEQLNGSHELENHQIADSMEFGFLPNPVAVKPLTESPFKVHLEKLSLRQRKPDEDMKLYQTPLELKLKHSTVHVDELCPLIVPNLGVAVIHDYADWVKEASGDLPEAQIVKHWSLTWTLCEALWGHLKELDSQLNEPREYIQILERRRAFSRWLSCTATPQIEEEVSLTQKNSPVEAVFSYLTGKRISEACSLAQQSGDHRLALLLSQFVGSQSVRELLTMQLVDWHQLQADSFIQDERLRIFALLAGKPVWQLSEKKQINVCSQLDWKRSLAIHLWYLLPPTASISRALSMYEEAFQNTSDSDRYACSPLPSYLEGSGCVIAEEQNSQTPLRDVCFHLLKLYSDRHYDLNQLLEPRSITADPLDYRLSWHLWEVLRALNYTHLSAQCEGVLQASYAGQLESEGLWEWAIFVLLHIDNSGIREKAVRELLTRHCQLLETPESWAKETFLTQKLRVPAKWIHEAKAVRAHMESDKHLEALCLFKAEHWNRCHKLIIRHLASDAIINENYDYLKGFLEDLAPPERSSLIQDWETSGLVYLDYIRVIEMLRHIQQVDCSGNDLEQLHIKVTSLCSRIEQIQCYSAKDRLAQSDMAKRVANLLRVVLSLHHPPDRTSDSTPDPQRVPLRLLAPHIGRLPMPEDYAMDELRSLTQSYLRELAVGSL
# UniProt O75607, sequence (O75607 whole entry, looked up): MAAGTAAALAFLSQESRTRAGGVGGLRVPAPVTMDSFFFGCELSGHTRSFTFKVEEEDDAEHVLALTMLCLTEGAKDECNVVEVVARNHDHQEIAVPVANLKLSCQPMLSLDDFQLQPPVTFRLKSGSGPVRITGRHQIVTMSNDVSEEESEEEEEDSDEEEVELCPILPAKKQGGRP
# UniProt O60829, sequence (O60829 whole entry, looked up): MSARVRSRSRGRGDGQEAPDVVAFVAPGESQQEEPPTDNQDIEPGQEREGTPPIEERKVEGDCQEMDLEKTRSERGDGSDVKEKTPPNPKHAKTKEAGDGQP
# UniProt Q96IY1, sequence (Q96IY1 whole entry, looked up): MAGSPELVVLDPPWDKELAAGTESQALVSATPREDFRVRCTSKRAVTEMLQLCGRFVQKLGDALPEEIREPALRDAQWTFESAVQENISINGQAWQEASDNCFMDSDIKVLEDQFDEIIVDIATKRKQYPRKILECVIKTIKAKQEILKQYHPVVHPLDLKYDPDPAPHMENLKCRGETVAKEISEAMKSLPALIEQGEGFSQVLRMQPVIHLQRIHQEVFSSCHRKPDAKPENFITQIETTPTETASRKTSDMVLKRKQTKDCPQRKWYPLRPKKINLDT
Target,log2 fold change [1],log2 fold change [2],log2 fold change [3],log2 fold change [4],log2 fold change [5]
PARD3 (UniProt Q8TEW0),-0.071,-0.314,-0.118,-0.081,-0.003
NPM3 (UniProt O75607),-0.049,-0.012,0.021,-0.019,-0.037
NUP93 (UniProt Q8N1F7),-0.011,-0.242 (active),0.067,0.015,0.022
NNMT (UniProt P40261),0.014,-0.104,0.014,0.03,-0.004
NAT1 (UniProt P18440),-0.049,0.144,0.275 (active),0.032,-0.04
MYD88 isoform 6 (UniProt Q99836),-0.005,-0.366 (active),0.023,-0.05,0.033
OGFR (UniProt Q9NZT2),-0.036,-0.285 (active),0.02,-0.018,-0.061
PAPOLG (UniProt Q9BWT3),-0.037,-0.369 (active),0.209,0.066,-0.013
PARP14 (UniProt Q460N5),-0.006,-0.391 (active),0.009,0.149,-0.014
NDC1 (UniProt Q9BTX1),0.013,-0.134,-0.016,-0.012,-0.016
NOA1 (UniProt Q8NC60),0.065,-0.411 (active),0.049,0.048,-0.008
NUP98 (UniProt P52948),0.021,-0.231 (active),0.001,0.001,-0.012
NSL1 (UniProt Q96IY1),-0.012,-0.528 (active),-0.022,-0.005,0.03
NAP1L5 (UniProt Q96NT1),0.023,0.059,0.033,-0.049,0.071
MRPS12 (UniProt O15235),-0.005,-0.35 (active),-0.011,-0.013,-0.046
NUMBL (UniProt Q9Y6R0),0.04,-0.237,0.201,0.021,0.102
NOC2L (UniProt Q9Y3T9),-0.055,-0.126,0.031,0.009,0.028
NUDT4 (UniProt Q9NZJ9),-0.144,-0.162,0.028,0.03,-0.01
MTA2 (UniProt O94776),0.034,-0.352 (active),0.02,0.006,0.021
MTCH2 (UniProt Q9Y6C9),-0.016,-0.432 (active),-0.001,-0.075,0.026
NCAPG (UniProt Q9BPX3),-0.001,-0.283 (active),0.029,-0.003,-0.002

Target,log2 fold change [1],log2 fold change [2],log2 fold change [3],log2 fold change [4],log2 fold change [5]
NONO (UniProt Q15233),0.013,-0.355 (active),0.027,-0.007,0
NFATC2IP (UniProt Q8NCF5),0.041,-0.069,-0.039,-0.07,0.041
NIPBL (UniProt Q6KC79),-0.024,-0.357 (active),0.101,-0.005,0.071
NGLY1 (UniProt Q96IV0),-0.014,-0.29 (active),0.041,0.018,0.034
PANK2 (UniProt Q9BZ23),0,–,–,-0.012,-0.023
MXRA7 (UniProt P84157),0.118,0.262,-0.102,0.099,0.021
ORC1 (UniProt Q13415),–,–,–,–,-0.047
NUB1 isoform 2 (UniProt Q9Y5A7),–,–,–,-0.068,–
NR3C1 isoform 3 (UniProt P04150),-0.124,–,0.05,0.046,-0.064
NPLOC4 (UniProt I3L3I1),–,–,–,0.253,-0.146
NUB1 (UniProt Q9Y5A7),-0.004,-0.333 (active),-0.027,0.031,0.001
OSBPL1A (UniProt Q9BXW6),–,0.128,-0.19,-0.14,–
PAGE4 (UniProt O60829),–,-0.425 (active),0.06,-0.074,-0.054
NBN (UniProt O60934),-0.009,-0.21 (active),0.023,-0.008,-0.005
PAK4 (UniProt O96013),-0.003,-0.458,-0.038,0.028,0.05
NNT (UniProt Q13423),0.02,0.023,-0.001,-0.036,-0.01
NFATC4 isoform 2 (UniProt Q14934),0.207,–,–,0.076,0.019
PAFAH1B3 (UniProt Q15102),-0.013,-0.179,0.041,0.003,-0.052
NTPCR (UniProt Q9BSD7),0.014,-0.331 (active),0.029,0.003,0.059
NRIP1 (UniProt P48552),–,0.274,0,0.06,–
PARD3B (UniProt Q8TEW8),–,-0.585 (active),-0.209,–,–
